# Most compounds without a hit are left out; they make up all but 1.5% or so of the library.
# GC-A act – GC-A stimulated cGMP production enhancers – HEK293 GC-A cells, cGMP TR-FRET, EC30 ANP, primary screen. 0% at EC30 ANP, 100% saturating ANP. activation, % at 10 µM. AID 1671463, 2021. 0.14% of 370,000 active. Atrial natriuretic peptide receptor 1 (Homo sapiens), P16066; in the data active means activation above about 40%
# NadD inh – inhibitors of S. aureus NadD, primary screen, biochemical, colorimetric, uHTS. Nicotinate-nucleotide adenylyltransferase NadD (Staphylococcus aureus N315). purified NadD enzyme, colorimetric absorbance read-out. inhibition, % at 20 µM. 0.78% of 360,000 active. AID 602399, 2012; in the data active means inhibition above about 26%
# NPR2 activator – human GC-B receptor activators, primary screen, HEK293 GC-B cells, cGMP TR-FRET, EC30 CNP. 0.11% of 370,000 active. 0% at EC30 CNP, 100% saturating CNP. activation, % at 10 µM;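 active means activation at 10 µM reaching about 35% in either raw or pattern-adjusted values, limit read from the data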
# Neddyl block – inhibitors of cullin neddylation, primary screen, biochemical, TR-FRET, uHTS, NAE and Ubc12; NEDD8-conjugating enzyme Ubc12 (Homo sapiens) + NEDD8-activating enzyme E1 regulatory …; 0.58% of 360,000 active; inhibition, % at 25 µM; AID 651699, 2012; in the data active means inhibition above about 36%
# Target sequence (P61081 whole entry, looked up): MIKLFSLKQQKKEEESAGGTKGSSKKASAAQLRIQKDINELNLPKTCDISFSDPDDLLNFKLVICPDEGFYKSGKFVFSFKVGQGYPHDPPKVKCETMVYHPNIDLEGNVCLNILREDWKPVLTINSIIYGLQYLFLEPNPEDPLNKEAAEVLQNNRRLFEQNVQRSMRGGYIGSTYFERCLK
# Target sequence (Q13564 whole entry, looked up): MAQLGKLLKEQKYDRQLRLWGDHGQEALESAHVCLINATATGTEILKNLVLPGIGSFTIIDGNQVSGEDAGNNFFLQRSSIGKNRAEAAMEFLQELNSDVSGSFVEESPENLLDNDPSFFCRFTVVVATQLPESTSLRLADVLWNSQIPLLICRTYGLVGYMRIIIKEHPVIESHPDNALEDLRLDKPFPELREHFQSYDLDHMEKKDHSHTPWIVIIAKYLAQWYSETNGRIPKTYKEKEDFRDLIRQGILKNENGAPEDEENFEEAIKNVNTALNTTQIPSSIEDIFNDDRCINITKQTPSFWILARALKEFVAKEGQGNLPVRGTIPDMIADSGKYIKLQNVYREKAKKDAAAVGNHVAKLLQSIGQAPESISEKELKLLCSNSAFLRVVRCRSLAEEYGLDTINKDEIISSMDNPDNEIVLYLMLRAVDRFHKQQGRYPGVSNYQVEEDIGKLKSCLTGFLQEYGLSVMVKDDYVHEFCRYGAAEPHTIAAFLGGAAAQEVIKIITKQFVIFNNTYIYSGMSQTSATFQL
# Neddyl conf – blockade of NEDD8 conjugation to cullin – biochemical, TR-FRET, single concentration, confirmation. AID 652217, 2013. TR-FRET cullin neddylation biochemical assay. shares compounds with Neddyl block. 13% of 1,800 active. calls only at 25 µM; in the data active means inhibition above about 40%;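 further: neddylation substrate is the cullin 1 ring ligase complex with SKP2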
# Starred values were filed as active, the others as inactive; i = inactive; · = not tested or not shown; + = active, no number.
SMILES,GC-A act,NadD inh,NPR2 activator,Neddyl block,others
NS(=O)(=O)c1ccc(N=Nc2c(-c3ccccc3)[nH]n(-c3nc(-c4ccccc4)cs3)c2=O)cc1,-2.4,36.7*,3.3,-38.6,
COCC(=O)N(C)[C@H]1C[C@H]2c3[nH]c4c(-c5ccc6c(c5)OCO6)cccc4c3CCN2C(=O)[C@H]1[C@H](C)O,1.1,·,-3.0,·,
CC(C)C[C@H]1CNC(=S)N1CC1CCCN1C[C@H](Cc1ccc(O)cc1)N1C[C@H](Cc2ccccc2)N(CC2CCCCC2)C1=S (some centres not stated),-2.6,27.9,1.3,-8.1,
O=C(/C=C/c1ccco1)N1CCN(c2ncccn2)CC1,-3.1,0.3,-2.6,-2.8,
COc1cc2c(cc1OC)C1=C(C#N)COCN1CC2,-1.0,-3.2,2.3,41.2*,Neddyl conf=i
COc1ccc(S(=O)(=O)N2CCOCC2)cc1N=Nc1sc(N)nc1-c1ccccc1,55.3*,3.6,44.5*,-13.6,
COc1cccc(-n2c(N)c(C(=O)Nc3c(C)n(C)n(-c4ccccc4)c3=O)c3nc4ccccc4nc32)c1,7.4,3.2,2.7,50.7*,Neddyl conf=i
CCCc1ccc(Oc2cn[nH]c2-c2ccc(O)cc2O)cc1,40.1*,8.7,1.4,4.2,
COc1ccc(/C=C/C(=O)NC(=S)NNC(=O)c2cc(OC)c(OC)c(OC)c2)cc1,-1.9,5.5,-0.3,48.0*,Neddyl conf=i
COc1ccc(C2Nc3ccccc3C(=O)N2Cc2cccnc2)cc1COc1c(C)cccc1C (configuration not stated),-12.1,·,-10.9,·,
O=C(N/N=C/c1cnc(N2CCCCC2)s1)c1ccc(Cl)cc1,2.8,-20.5,-8.6,46.5*,Neddyl conf=+
COc1cc(/C=C/C(=O)NC(C)CCc2ccccc2)cc(OC)c1OC (configuration not stated),1.9,-4.7,-3.3,40.5*,Neddyl conf=i
O=C1CCCC2=C1C(c1cccs1)n1nc(SCc3ccccc3F)nc1N2 (configuration not stated),-1.6,-3.6,2.1,·,
NCCC(=O)Nc1ccc(Cl)cc1C(=O)c1ccc[nH]1,-6.0,·,-14.1,·,
CCN(CC)c1ccc2c(Cl)cc(=O)oc2c1,1.9,·,3.4,·,
O=C(Nc1ccc(N2C(=O)CC(c3ccccc3)C2=O)c(Cl)c1)c1ccccn1 (configuration not stated),-1.0,·,3.6,·,
O=c1oc2ccccc2c(NC2CCCCC2)c1NS(=O)(=O)c1ccc(Br)cc1,·,1.1,·,25.9,
O=[N+]([O-])c1ccc(NN=Cc2ccccc2O)nc1,-0.2,-0.8,-5.2,-20.6,
Cc1cccc(NC(=O)CN2C(=O)S/C(=C\c3ccc(O)c([N+](=O)[O-])c3)C2=O)c1,-3.0,14.5,-7.6,-57.0,
CC(C)OC(=O)C1=CNCC(C)(C)c2c1[nH]c1cc(F)ccc21,-8.6,·,-19.4,·,
O=C(COc1ccc(Cl)cc1Cl)NN1C(=O)/C(=C\c2ccc(Cl)cc2)SC1=S,1.3,33.1*,2.3,-8.1,
COc1ccc(OC)c(CN2C(=O)CSCC2(C)c2nnnn2C2CCCC2)c1 (configuration not stated),-2.4,·,3.8,·,
CC(C)CNc1cccc2c1S(=O)(=O)N[C@@H](C)CO2,-0.4,·,0.7,·,
Cc1cccc(-n2c(O)c(C=Nc3ccccc3-c3n[nH]c(=S)[nH]c3=O)c3ccccc3c2=O)n1,-1.5,25.9,-2.3,-21.7,
O=C(NNC(=O)C1C2CCCCC21)c1coc(=O)c(Br)c1 (configuration not stated),-2.7,-2.2,2.7,38.6*,Neddyl conf=i
SMILES,GC-A act,NadD inh,NPR2 activator,Neddyl block,others
C#CCNC(=O)C[C@H]1C(=O)N(Cc2ccc(OC)cc2)C2=CCCC[C@@]21C(=O)OCC,-3.3,·,1.0,·,
CC(C)n1ncc2c(C(=O)NCCOc3ccccc3F)cc(C3CC3)nc21,3.5,-6.3,9.1,43.6*,Neddyl conf=i
CN=C1c2cc3cc(OC)ccc3n2CCN1Cc1ccccc1,0.0,-4.3,-4.5,41.0*,Neddyl conf=i
Cc1ccc2nc(/C(C#N)=C\c3ccc(N4CCCCC4)c([N+](=O)[O-])c3)[nH]c2c1,6.3,39.2*,0.3,-21.5,
CC(/C=C1\SC(=S)N(CCC(=O)Nc2ccc(O)cc2)C1=O)=C\c1ccccc1,-1.4,20.7,-9.8,-11.5,
O=C(N/N=C/c1cccn1-c1ccc(O)cc1)c1cccc2ccccc12,-4.4,-5.3,-1.6,45.5*,Neddyl conf=i
CCCc1nn(C)c2c(=O)[nH]c(-c3cc(S(=O)(=O)Nc4ccc(NC(C)=O)cc4)ccc3OCC)nc12,41.4*,1.7,55.0*,7.5,
C=CCOC(=O)C(C#N)c1nc2ccccc2nc1N1CCN(Cc2ccccc2)CC1 (configuration not stated),-4.9,3.8,-8.3,30.7,
COc1ccccc1-c1cc(C(F)(F)F)nc(S(=O)(=O)CCCC(=O)Nc2cc(C)on2)n1,76.4*,-1.2,9.7,35.3,
Cc1ccc2cc3cc(C(=O)NCCN4CCOCC4)oc3nc2c1,1.9,1.4,3.4,64.7*,Neddyl conf=+
CN(CCO)c1nc(N)c(C#N)c(CC#N)c1C#N,6.3,0.5,-0.1,8.4,
CCCCNC(=O)C[C@H]1C[C@@]2(C(=O)OC)C(=C[C@H](C(C)(C)C)O[C@@H]2C)N(Cc2ccccc2)C1=O,-11.9,·,-9.1,·,
O=C(c1ccccc1Cl)N1CCC(Oc2cccnc2)CC1,2.0,·,-1.3,·,
N#Cc1cccc(-c2nnc(SCc3ccccc3C#N)o2)c1,35.2,-6.8,37.7*,5.3,
COc1cc(-c2cc(C(=O)N3CCCCCC3)c3ccccc3n2)cc(OC)c1OC,12.5,0.6,8.2,49.9*,
C#CCNC(=O)C[C@H]1C[C@@]2(C(=O)OC)C(=C[C@H](C(C)(C)C)O[C@@H]2C)N(CCC2=CCCCC2)C1=O,2.0,·,-2.6,·,
COc1ccc(Nc2nc(N3CCCCC3)nc3ccccc23)c(OC)c1,-6.0,-2.2,-5.9,40.1*,
COc1ccc(Nc2c(-c3ccco3)nc3ccc(C)cn23)cc1,30.5,2.5,35.6*,·,
COc1cc(/C=N/NC(=O)CCOc2ccccc2C)cc(Br)c1O,-7.0,12.5,-5.0,42.7*,Neddyl conf=+
CCNc1cc2n(c(=O)n1)CCc1cc(OC)c(OC)cc1-2,1.0,-5.5,1.1,·,
COC(=O)c1ccc(CNC(=O)COC(=O)/C=C/c2ccc(O)c(OC)c2)cc1,-13.5,0.2,0.2,17.1,
CCOC(=O)CNC(=O)CSc1nnc(-c2cccs2)o1,0.2,·,2.8,·,
COc1ccc(S(=O)(=O)Nc2c(NC3CCCCC3)c3ccccc3oc2=O)cc1OC,-0.5,-7.9,-2.4,40.9*,Neddyl conf=i
COc1cc(/C=C(/C#N)c2nc(-c3cc4ccccc4oc3=O)cs2)cc([N+](=O)[O-])c1O,3.7,·,-6.0,·,
